The structures appear in SMILES notation. Compounds without any hit were thinned out: in the full panel of roughly 83,000, 20% have a hit.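 Interpretation: 100, growth as untreated; towards 0, rising growth inhibition; 0, no net growth; 0 to -100, cell death. Compounds scoring below 10 were considered active.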 Unmarked numbers belong to inactive results. The source made the active and inactive calls.

Among the test systems are DU-145 prostate; K-562 leukemia; MALME-3M melanoma; MDA-MB-231 breast; SF-268 CNS; SF-295 CNS; SF-539 CNS; UACC-257 melanoma; M14 melanoma.
Common to all, as to assay: NCI-60 one-dose screen, 48 h (100 = growth as untreated, 0 = no growth, -100 = all killed)
What all share (settings): 10 µM

With `[2H]C([2H])([2H])Oc1ccc2ncc(C#Cc3cncc(C(=O)Nc4ccc(CN5CCN(C)CC5)c(C(F)(F)F)c4)c3)n2n1`, the growth is -98.8% (active) in the experiment with DU-145 prostate; 1.31% (active) in the experiment with K-562 leukemia; -81.1% (active) with MALME-3M melanoma; -90.5% (active) in the experiment with MDA-MB-231 breast; -42.8% (active) with SF-268 CNS; -77% (active) in the experiment on SF-295 CNS. The growth with SF-539 CNS is -90.2% (active); in the experiment with UACC-257 melanoma, -65.9% (active); with M14 melanoma it was -61.9% (active).

Consider `CCOC(=O)c1sc(N/N=C(\C)c2ccc3c(c2)Nc2ccccc2S3)nc1C`, for which the growth in the experiment on DU-145 prostate is 44.9%; in the experiment on K-562 leukemia, 1.72% (active); in the experiment with MALME-3M melanoma, 31.9%; in the experiment with MDA-MB-231 breast, 18.5%; in the experiment on SF-268 CNS, 56.9%; with SF-295 CNS, -14.9% (active). The growth was 33.8% in the experiment on SF-539 CNS, 35.8% with UACC-257 melanoma and 19.4% with M14 melanoma.

`CC(=O)Nc1ccc(-c2cn(-c3cccc(C(=O)Nc4ccc(F)c(C(F)(F)F)c4)c3)nn2)cn1`: the growth is 42.5% in the experiment with DU-145 prostate; 10.9% in the experiment on K-562 leukemia; 2.13% (active) with MALME-3M melanoma; -4.26% (active) in the experiment with MDA-MB-231 breast; 68.8% in the experiment with SF-268 CNS; 29.4% in the experiment on SF-295 CNS. Besides, the growth in the experiment with SF-539 CNS is 22.7%; in the experiment with UACC-257 melanoma, 90.4%; in the experiment with M14 melanoma, 62.6%.

In the case of `Cc1ccc2nc(COc3ccc(C(=O)NNC(=S)NC(=O)c4ccccc4)cc3)[nH]c2c1`, the growth with DU-145 prostate was 64.7%; in the experiment with K-562 leukemia, 21.8%; in the experiment with MALME-3M melanoma, 80.9%; in the experiment with MDA-MB-231 breast, 71.5%; with SF-268 CNS it was 55.2%; in the experiment on SF-295 CNS, 25.3%. Besides, the growth is 41.9% in the experiment on SF-539 CNS, 83.4% with UACC-257 melanoma and 65.2% with M14 melanoma.

`CN1C(=O)N(C)C2SC(N/N=C/c3ccccc3)=NC21` (configuration not stated): the growth is 97.1% in the experiment on DU-145 prostate; 19.2% in the experiment on K-562 leukemia; 61.6% with MALME-3M melanoma; 56.5% in the experiment with MDA-MB-231 breast; 82.9% with SF-268 CNS; 66.6% with SF-295 CNS. Moreover, the results for the growth in the experiment on SF-539 CNS, in the experiment with UACC-257 melanoma and in the experiment on M14 melanoma were 64.5%, 90.5% and 48.4%, respectively.

`COc1ccc(-c2cc(C(=O)N=Nc3c(O)[nH]c4ccc(F)cc34)c3ccccc3n2)cc1`: the growth is 74.7% with DU-145 prostate; 25.2% in the experiment with K-562 leukemia; 25.3% in the experiment on MALME-3M melanoma; 6.12% (active) in the experiment with MDA-MB-231 breast; 47.9% in the experiment on SF-268 CNS; 104% in the experiment on SF-295 CNS. Moreover, the values for the growth with SF-539 CNS, in the experiment with UACC-257 melanoma and in the experiment on M14 melanoma were 39.5%, 109% and 74.4%, respectively.

On to `Nc1cc(-c2cccc(C(=O)NCc3ccc4c(c3)OCO4)c2)ccn1`, for which the growth in the experiment with DU-145 prostate was 101%; in the experiment on K-562 leukemia, 74.4%; in the experiment on MALME-3M melanoma it was 99.3%; in the experiment with MDA-MB-231 breast, 102%; in the experiment with SF-268 CNS it was 91.5%; in the experiment with SF-295 CNS, 90.7%. Besides, the growth with SF-539 CNS was 93%; in the experiment on UACC-257 melanoma it was 106%; with M14 melanoma, 108%.

As to `O=C1c2ccccc2C(=O)c2c1c(C(=O)c1ccc(Cl)cc1)n1c2ccc2c3ccccc3ccc21`, the growth with DU-145 prostate is 108%; with K-562 leukemia, 106%; in the experiment on MALME-3M melanoma it was 101%; in the experiment on MDA-MB-231 breast it was 89.9%; in the experiment with SF-268 CNS it was 105%; in the experiment on SF-295 CNS, 99.1%. The growth was 88.5% with SF-539 CNS, 107% with UACC-257 melanoma and 107% in the experiment on M14 melanoma.

For the origin of these results see PubChem BioAssay (NCI).
